Experimental data published in PubChem BioAssay (EPA / NIEHS).
Calls of active or inactive are those of the source. How the source made its calls: active means hit-call score of the fitted dose curve at least 0.9, where 1 is the maximum; inactive means score below 0.9.

Key:
Settings in all cases: mRNA level, 48 h; actives raise or lower the signal
BCL2L11 (gene 10018) = assay: LTEA_HepaRG_BCL2L11: Life Technologies and Expression Analysis (LTEA) Assay for Bcl-2 (BCL2L11) gene using HepaRG (AID 2283473)
Outline: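 Differentiated human HepaRG cells in serum-free induction medium were exposed in duplicate for 48 h to eight concentrations (top 100 uM, half-log steps, 0.5% DMSO). BCL2L11 mRNA was quantified by TaqMan qRT-PCR, normalized to ACTB/GAPDH/POLR2A, bidirectional fit versus DMSO.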

[1] = read-out: Apolipoprotein A-V (APOA5) gene, APOA5 (gene 116519); assay: LTEA_HepaRG_APOA5: Life Technologies and Expression Analysis (LTEA) Assay for Apolipoprotein A-V (APOA5) gene using HepaRG (AID 2283474)
Outline: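 Differentiated human HepaRG cells were exposed in duplicate for 48 h to eight half-log concentrations from 100 uM in 0.5% DMSO. APOA5 mRNA was quantified by TaqMan qRT-PCR, normalized to ACTB, GAPDH and POLR2A, and fitted bidirectionally against DMSO.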

[2] = read-out: Bcl-2 (BID) gene, BID (gene 637); assay: LTEA_HepaRG_BID: Life Technologies and Expression Analysis (LTEA) Assay for Bcl-2 (BID) gene using HepaRG (AID 2283476)
Outline: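 Transcript levels of BID, measured by qRT-PCR and normalized to three housekeeping genes, were fitted bidirectionally against DMSO controls. Cells were HepaRG, dosed 48 h at up to 100 uM.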

Caspase-3 (Homo sapiens) = Caspase-3 (Homo sapiens) (UniProt P42574); assay: LTEA_HepaRG_CASP3: Life Technologies and Expression Analysis (LTEA) Assay for cysteine-aspartic acid protease (CASP3) using HepaRG (AID 2283477)
Sequence of Caspase-3 (Homo sapiens) (P42574 whole entry, looked up): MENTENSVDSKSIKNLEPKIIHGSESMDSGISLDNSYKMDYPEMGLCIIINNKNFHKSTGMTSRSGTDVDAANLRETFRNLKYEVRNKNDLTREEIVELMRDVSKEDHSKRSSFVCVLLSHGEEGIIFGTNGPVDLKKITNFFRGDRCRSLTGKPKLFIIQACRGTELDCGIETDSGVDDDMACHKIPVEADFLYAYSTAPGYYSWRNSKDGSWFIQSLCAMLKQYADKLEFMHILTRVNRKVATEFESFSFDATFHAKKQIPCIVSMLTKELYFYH
Outline: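 Differentiated human HepaRG cells in serum-free induction medium were exposed 48 h to 8-point half-log concentrations from 100 uM (0.5% DMSO vehicle). CASP3 mRNA was measured by qRT-PCR, normalised to ACTB, GAPDH and POLR2A, with bidirectional fitting against DMSO.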

[3] = read-out: Cytochrome P450 (CYP24A1), CYP24A1 (gene 1591); assay: LTEA_HepaRG_CYP24A1: Life Technologies and Expression Analysis (LTEA) Assay for Cytochrome P450 (CYP24A1) using HepaRG (AID 2283478)
Outline: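 Differentiated HepaRG cells, pre-cultured 48 h, were exposed in duplicate for 48 h in serum-free induction medium to 8 half-log concentrations (top 100 uM, 0.5% DMSO). CYP24A1 mRNA was quantified by TaqMan qRT-PCR, normalized to ACTB/GAPDH/POLR2A, fitted bidirectionally versus DMSO.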

[4] = read-out: Cytochrome P450 (CYP1A2), CYP1A2 (gene 1544); assay: LTEA_HepaRG_CYP1A2: Life Technologies and Expression Analysis (LTEA) Assay for Cytochrome P450 (CYP1A2) using HepaRG (AID 2283479)
Outline: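 Differentiated human HepaRG cells in serum-free induction medium were exposed in duplicate for 48 h to 8-point half-log concentrations up to 100 uM in 0.5% DMSO. CYP1A2 mRNA measured by qRT-PCR, normalized to ACTB, GAPDH, POLR2A; bidirectional fit vs DMSO.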

[5] = read-out: cysteine-aspartic acid protease (CASP8), CASP8 (gene 841); assay: LTEA_HepaRG_CASP8: Life Technologies and Expression Analysis (LTEA) Assay for cysteine-aspartic acid protease (CASP8) using HepaRG (AID 2283480)
Outline: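 Differentiated human HepaRG cells, plated 48 h then switched to serum-free induction medium, were exposed in duplicate for 48 h to 8 half-log concentrations up to 100 uM in 0.5% DMSO. CASP8 mRNA was quantified by qRT-PCR, normalized to ACTB/GAPDH/POLR2A.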

[6] = read-out: Cytochrome P450 (CYP2B6), CYP2B6 (gene 1555); assay: LTEA_HepaRG_CYP2B6: Life Technologies and Expression Analysis (LTEA) Assay for Cytochrome P450 (CYP2B6) using HepaRG (AID 2283481)
Outline: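 Differentiated HepaRG cells, serum-free induction medium, exposed 48 h in duplicate to 8-point half-log concentrations from 100 uM in 0.5% DMSO. CYP2B6 mRNA by qRT-PCR, normalized to ACTB, GAPDH, POLR2A; bidirectional fit versus DMSO.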

[7] = read-out: Cytochrome P450 2C19 (Homo sapiens) (UniProt P33261); assay: LTEA_HepaRG_CYP2C19: Life Technologies and Expression Analysis (LTEA) Assay for CYP2C19 using HepaRG (AID 2283482)
Outline: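 Differentiated human HepaRG cells were exposed for 48 h in serum-free induction medium to 8 concentrations (top 100 uM, half-log steps, 0.5% DMSO). CYP2C19 mRNA was measured by qRT-PCR, normalized to ACTB/GAPDH/POLR2A, and fitted bidirectionally against DMSO.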

CYP2C8 (gene 1558) = assay: LTEA_HepaRG_CYP2C8: Life Technologies and Expression Analysis (LTEA) Assay for CYP2C8 using HepaRG (AID 2283483)
Outline: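 Differentiated human HepaRG cells were exposed for 48 h in serum-free induction medium to eight half-log concentrations up to 100 uM in 0.5% DMSO, in duplicate. CYP2C8 mRNA was measured by TaqMan qRT-PCR, normalized to ACTB, GAPDH and POLR2A, and fitted bidirectionally against DMSO.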

CYP2C9 (gene 1559) = assay: LTEA_HepaRG_CYP2C9: Life Technologies and Expression Analysis (LTEA) Assay for CYP2C9 using HepaRG (AID 2283484)
Outline: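 Differentiated human HepaRG cells were exposed 48 h in serum-free induction medium to eight half-log concentrations up to 100 uM in 0.5% DMSO. CYP2C9 mRNA was measured by qRT-PCR, normalized to ACTB, GAPDH and POLR2A, and fitted bidirectionally against DMSO.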

CYP4A11 (gene 1579) = assay: LTEA_HepaRG_CYP4A11: Life Technologies and Expression Analysis (LTEA) Assay for CYP4A11 using HepaRG (AID 2283486)
Outline: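 Differentiated HepaRG cells, serum-free induction medium, exposed 48 h in duplicate to 8-point half-log series from 100 uM in 0.5% DMSO. CYP4A11 mRNA measured by qRT-PCR, normalized to ACTB, GAPDH, POLR2A; bidirectional fit versus DMSO.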

[8] = read-out: Cytochrome P450 3A4 (Homo sapiens) (UniProt P08684); assay: LTEA_HepaRG_CYP3A4: Life Technologies and Expression Analysis (LTEA) Assay for CYP3A4 using HepaRG (AID 2283487)
Outline: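 Differentiated HepaRG cells in serum-free induction medium exposed in duplicate for 48 h to 8 half-log concentrations up to 100 uM in 0.5% DMSO. CYP3A4 mRNA measured by qRT-PCR normalized to ACTB, GAPDH and POLR2A; bidirectional fit versus DMSO.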

[9] = read-out: DNA damage-inducible transcript 3 (DDIT3), DDIT3 (gene 1649); assay: LTEA_HepaRG_DDIT3: Life Technologies and Expression Analysis (LTEA) Assay for DNA damage-inducible transcript 3 (DDIT3) using HepaRG (AID 2283488)
Outline: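 HepaRG plated 48 h, switched to serum-free induction medium, dosed 48 h (100 uM top, half-log, 8 pts, 0.5% DMSO, n=2); RNA isolated; DDIT3 by qRT-PCR; bidirectional curve fit vs DMSO.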

[10] = read-out: Pro-epidermal growth factor (Homo sapiens) (UniProt P01133); assay: LTEA_HepaRG_EGF: Life Technologies and Expression Analysis (LTEA) Assay for Epidermal growth factor (EGF) using HepaRG (AID 2283489)
Outline: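 Differentiated human HepaRG cells, plated 48 h then switched to serum-free induction medium, were exposed for 48 h to test chemicals (8-point half-log series, top 100 uM, 0.5% DMSO). EGF mRNA was quantified by qRT-PCR, normalized to ACTB, GAPDH, POLR2A.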

[11] = read-out: Cytochrome P450 3A7 (Homo sapiens) (UniProt P24462); assay: LTEA_HepaRG_CYP3A7: Life Technologies and Expression Analysis (LTEA) Assay for CYP3A7 using HepaRG (AID 2283492)
Outline: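 HepaRG cells plated 48 h, then dosed in serum-free induction medium for 48 h at 8 concentrations (top 100 uM, half-log steps, 0.5% DMSO). CYP3A7 mRNA by qRT-PCR, normalised to ACTB/GAPDH/POLR2A; bidirectional fit versus DMSO.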

[12] = read-out: Apoptosis regulator Bcl-2 (Homo sapiens) (UniProt P10415); assay: LTEA_HepaRG_BCL2: Life Technologies and Expression Analysis (LTEA) Assay for Bcl-2 gene using HepaRG (AID 2283475)
Outline: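 HepaRG, plated 48 h then switched to serum-free induction medium; dosed 48 h, 8 conc. (max 100 uM, half-log steps), duplicate, 0.5% DMSO. Lysis in RLT, RNA isolated, TaqMan qRT-PCR for BCL2; ACTB/GAPDH/POLR2A normalisation; bidirectional fit vs DMSO.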

[13] = read-out: Early growth response protein 1 (EGR1) transcription factor, EGR1 (gene 1958); assay: LTEA_HepaRG_EGR1: Life Technologies and Expression Analysis (LTEA) Assay for Early growth response protein 1 (EGR1) transcription factor using HepaRG (AID 2283490)
Outline: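 Differentiated human HepaRG cells in serum-free induction medium were exposed in duplicate for 48 h to eight concentrations (top 100 uM, half-log steps) in 0.5% DMSO. EGR1 mRNA was quantified by qRT-PCR, normalized to ACTB, GAPDH and POLR2A, and fitted bidirectionally versus DMSO.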

[14] = read-out: Ezrin (EZR), EZR (gene 7430); assay: LTEA_HepaRG_EZR: Life Technologies and Expression Analysis (LTEA) Assay for Ezrin (EZR) using HepaRG (AID 2283491)
Outline: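 Differentiated human HepaRG cells, 48 h after plating, were exposed in serum-free induction medium for 48 hours to eight half-log concentrations up to 100 uM in 0.5% DMSO. EZR mRNA was measured by TaqMan qRT-PCR, normalized to ACTB, GAPDH and POLR2A, and fitted bidirectionally against DMSO.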

Measured: AC50

Sequence of Cytochrome P450 3A7 (Homo sapiens) (P24462 whole entry, looked up): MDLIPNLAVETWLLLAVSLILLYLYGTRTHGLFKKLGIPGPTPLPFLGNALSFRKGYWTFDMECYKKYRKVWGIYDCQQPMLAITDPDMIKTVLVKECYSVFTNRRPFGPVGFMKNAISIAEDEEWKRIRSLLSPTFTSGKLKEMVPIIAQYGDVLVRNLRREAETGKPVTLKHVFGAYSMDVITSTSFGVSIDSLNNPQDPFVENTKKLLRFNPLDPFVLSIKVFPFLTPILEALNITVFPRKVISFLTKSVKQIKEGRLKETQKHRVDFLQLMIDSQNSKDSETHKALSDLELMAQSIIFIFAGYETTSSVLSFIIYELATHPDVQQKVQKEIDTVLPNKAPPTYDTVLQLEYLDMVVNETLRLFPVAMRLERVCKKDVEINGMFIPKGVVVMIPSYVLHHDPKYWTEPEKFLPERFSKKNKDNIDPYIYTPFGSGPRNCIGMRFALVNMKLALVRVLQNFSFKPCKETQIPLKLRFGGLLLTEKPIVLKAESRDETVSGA
Sequence of Cytochrome P450 2C19 (Homo sapiens) (P33261 whole entry, looked up): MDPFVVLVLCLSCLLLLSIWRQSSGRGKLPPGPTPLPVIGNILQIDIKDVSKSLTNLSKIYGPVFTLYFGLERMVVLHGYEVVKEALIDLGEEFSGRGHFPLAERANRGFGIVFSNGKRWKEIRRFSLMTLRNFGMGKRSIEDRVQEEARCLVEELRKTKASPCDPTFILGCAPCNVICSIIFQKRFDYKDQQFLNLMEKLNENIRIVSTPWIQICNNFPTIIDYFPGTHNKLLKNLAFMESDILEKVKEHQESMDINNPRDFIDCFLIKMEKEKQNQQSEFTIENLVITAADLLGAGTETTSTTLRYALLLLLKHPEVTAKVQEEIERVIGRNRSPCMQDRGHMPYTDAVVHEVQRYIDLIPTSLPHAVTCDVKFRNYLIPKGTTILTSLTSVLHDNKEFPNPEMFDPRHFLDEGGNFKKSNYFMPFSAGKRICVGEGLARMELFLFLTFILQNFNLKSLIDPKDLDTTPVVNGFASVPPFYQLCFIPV
Sequence of Cytochrome P450 3A4 (Homo sapiens) (P08684 whole entry, looked up): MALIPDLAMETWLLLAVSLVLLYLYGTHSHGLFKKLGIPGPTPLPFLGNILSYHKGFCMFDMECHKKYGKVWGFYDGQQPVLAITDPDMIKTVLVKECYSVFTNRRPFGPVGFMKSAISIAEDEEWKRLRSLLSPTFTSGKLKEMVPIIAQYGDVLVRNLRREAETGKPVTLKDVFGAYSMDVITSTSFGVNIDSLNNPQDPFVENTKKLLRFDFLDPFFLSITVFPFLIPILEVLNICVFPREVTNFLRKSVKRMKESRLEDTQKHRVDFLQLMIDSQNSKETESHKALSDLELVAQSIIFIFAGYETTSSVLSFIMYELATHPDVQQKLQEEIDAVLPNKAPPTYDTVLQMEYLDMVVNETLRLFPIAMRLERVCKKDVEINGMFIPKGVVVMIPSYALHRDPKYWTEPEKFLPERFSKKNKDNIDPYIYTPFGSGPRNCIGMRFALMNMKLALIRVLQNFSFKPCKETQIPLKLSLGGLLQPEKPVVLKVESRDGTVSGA
Sequence of Apoptosis regulator Bcl-2 (Homo sapiens) (P10415 whole entry, looked up): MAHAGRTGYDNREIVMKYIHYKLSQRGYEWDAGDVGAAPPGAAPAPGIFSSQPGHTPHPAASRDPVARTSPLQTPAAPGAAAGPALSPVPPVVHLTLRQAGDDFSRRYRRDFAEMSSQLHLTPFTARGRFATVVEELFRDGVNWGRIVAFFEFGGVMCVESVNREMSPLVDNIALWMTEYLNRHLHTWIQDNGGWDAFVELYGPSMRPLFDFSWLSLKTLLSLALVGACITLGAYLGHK

CC(C)CCCCCCc1ccc(O)cc1
active: [8] 50 µM
inactive: BCL2L11 (gene 10018) | [1] | [2] | Caspase-3 (Homo sapiens) | [3] | [4] | [5] | [6] | [7] | CYP2C8 (gene 1558) | CYP2C9 (gene 1559) | CYP4A11 (gene 1579) | [9] | [10] | [11]

CC1(C)C(C=C(Cl)Cl)C1C(=O)OCc1cccc(Oc2ccccc2)c1 (stereo not given)
active: [4] 11 µM | [6] 12 µM | [8] 22.6 µM | [11] 18.3 µM
inactive: BCL2L11 (gene 10018) | [1] | [12] | [3] | [5] | [7] | CYP2C8 (gene 1558) | CYP2C9 (gene 1559) | CYP4A11 (gene 1579) | [9] | [10]

CCCN(CCC)C(=O)SCC
inactive: BCL2L11 (gene 10018) | [1] | [2] | [3] | [4] | [5] | [7] | CYP2C8 (gene 1558) | CYP2C9 (gene 1559) | CYP4A11 (gene 1579) | [8] | [9] | [10] | [11]
active: [6] 11.4 µM

N#CSCSc1nc2ccccc2s1
active: [3] 12.4 µM | CYP2C9 (gene 1559) 75.3 µM | CYP4A11 (gene 1579) 94.4 µM | [11] 64.3 µM
inactive: BCL2L11 (gene 10018) | [1] | Caspase-3 (Homo sapiens) | [4] | [5] | [6] | [7] | CYP2C8 (gene 1558) | [8] | [9] | [10] | [13]

CCOC(=O)C(C)Oc1ccc(Oc2cnc3cc(Cl)ccc3n2)cc1 (stereo not given)
active: [4] 19.2 µM | [7] 1.24 µM | CYP4A11 (gene 1579) 43 µM | [11] 0.571 µM
inactive: BCL2L11 (gene 10018) | [1] | Caspase-3 (Homo sapiens) | [3] | [5] | [6] | CYP2C8 (gene 1558) | CYP2C9 (gene 1559) | [8] | [9] | [10] | [13] | [14]

CCOC(=O)c1ccc(O)cc1
inactive: BCL2L11 (gene 10018) | [1] | [2] | Caspase-3 (Homo sapiens) | [3] | [4] | [5] | [6] | CYP2C8 (gene 1558) | CYP2C9 (gene 1559) | CYP4A11 (gene 1579) | [9] | [10] | [13] | [14] | [11]
